We go through 14 molecules from article PMC12136788.

The full ranking holds about 24,000 sequences; the median of “enrichment r” is about 0.99, and the highest 2% start at about 3.7. The sample as a whole holds a higher share of the highest values than the screen did.

First the molecules themselves.
T1: UNK ZnF1-3 (human, UniProt Q9C0B0 31-174)
T1 sequence: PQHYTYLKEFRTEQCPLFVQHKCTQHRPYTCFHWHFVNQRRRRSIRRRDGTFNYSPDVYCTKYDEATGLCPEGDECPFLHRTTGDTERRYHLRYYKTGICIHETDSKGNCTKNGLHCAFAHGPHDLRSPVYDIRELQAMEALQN

B1: 136207635_136207755_6660_3pUTR_ENSMUSG00000028664_ENSMUST00000105845|mouse|control|control (ssRNA)
RNA: GGGAGUUCUACAGUCCGACGAUCGUAUAAGUGUUCUCUGCUACUCUUGUGUCUGCUCAGAAGCAGUGGGUCUAGCACUAAGGAUGUCACUAUUGACCAUAACUUCUUUCCUAGAGAUAAGGUCUUAUGUGGCCCAGGCUGGCUCAACAGAGGAUUGAGCAUCA
B2: chr6:114281168:114281169:-_ENSG00000196591_ENST00000368632|hu_hu|hu_hu_hu_mus_True|8_108 (ssRNA)
RNA: GGGAGUUCUACAGUCCGACGAUCUUCCAUUUUUCUGUAUAAACCAUAAUUUAGCAGCAAGUUAUGAGUCAUCCGGAUUCUAUGAGGCUUCAUGGGAUGACCCUGGCCAUAAUAAUAAUUGCCAAUAUCACAGAUUCAGUAGUACAACAGAGGAUUGAGCAUCA
B3: 61064472_61067304_1030_3pUTR_ENSG00000119541_ENST00000238497|human|control|control (ssRNA)
RNA: GGGAGUUCUACAGUCCGACGAUCUUCGUUUCUCAAAUCUUCGCCUAAUGGCAGAAUCCAGAACCCAGGGUAUAUUUGUAGCUCCCAGAACCAAAAUUCCAUCAUUGUCUACACCAACCCCUUGCAUUUGCACUAGGAACUCCGCAACAGAGGAUUGAGCAUCA
B4: chr15:81824118:81824119:-_ENSMUSG00000022472_ENSMUST00000152227|mus_mus|motif|central (ssRNA)
RNA: GGGAGUUCUACAGUCCGACGAUCGAAGGGAACCUUAAGGUCCCUCUGGAAUCUGGAGUCUAGAUCAUAGACUUCGGGGCGGUUGCUGCCCAUGAAAUCCUAGCAGCAUAUCAUUAAGAAAACGCCCACUCACACCCCAACCACCAACAGAGGAUUGAGCAUCA
B5: chr6:38652254:38652255:-_ENSG00000124767_ENST00000373365|hu_hu|hu_hu_hu_mus_False|1_78 (ssRNA)
RNA: GGGAGUUCUACAGUCCGACGAUCCGAGAACUUCAUAGCAGGGAAGUCAAGCUUCUGGAUUAGCGUCAGUCCAAGAACCCUCGUAUAAAAAUCCAGGGACUUCUUAGGAUCCUUAAUUCUUAGCAUCGUUUGCUGCAAUAGAAACAACAGAGGAUUGAGCAUCA
B6: 14087313_14087433_2671_3pUTR_ENSG00000147862_ENST00000380959|human|control|control (ssRNA)
RNA: GGGAGUUCUACAGUCCGACGAUCGGGAAAAUAAAUUCGUUCAAAAUUAUUUUAAAUUCUUUUUAAUCCCCUCAAUUUAGAGUCCAAGGGCUGAAGGACUUAUAAUCAUGAUUCCCCUUUAGAUAUAAAUUUAUAAAUUGCACUCAACAGAGGAUUGAGCAUCA
B7: chr10:114190419:114190420:-_ENSG00000023041_ENST00000369405|hu_hu|FALSE|FALSE (ssRNA)
RNA: GGGAGUUCUACAGUCCGACGAUCGGGCAGGAAUUCAAAGGCAUAUGCAGAAUGGCUUCUCCAUUUCAAAAUGGUAAUAAAAAUAUUUAAAUCAUGGCACUAGGGCACCUUUGAGGAAAAGAACAUCUUAACCAGAGUAGGCUCCAACAGAGGAUUGAGCAUCA
B8: chr20:33097842:33097843:+_ENSG00000078747_ENST00000374864|hu_hu|motif|central (ssRNA)
RNA: GGGAGUUCUACAGUCCGACGAUCAAAAAUAUUAAAUAGCCAAGCCCUAUAGAACUAGGGCCAGGGCUACUUCAAAUAUAACGGUUCUGUAUUUUAAAAAUAUAGGGCAGAAAGCCUUUUGGGUGAUAUUUAUAUAUUUUCACACAACAGAGGAUUGAGCAUCA
B9: chr11:60965389:60965390:-_ENSMUSG00000042506_ENSMUST00000041683|mus_hu|FALSE|FALSE (ssRNA)
RNA: GGGAGUUCUACAGUCCGACGAUCCAGCUCCUCAAAAUGGAAGGGGAAAGGAAGAGUAAACAUCUUGGUAAAUAAAGUCUCCAACCACAGCACAGUCAUUGGAAUUUUUUUCUUCAUUUUUAUUUUCAAACUUACAGUAAACAACAACAGAGGAUUGAGCAUCA
B10: chr2:55200753:55200754:-_ENSG00000115310_ENST00000317610|hu_hu|motif|central (ssRNA)
RNA: GGGAGUUCUACAGUCCGACGAUCUUGGAUUUUAGCCAUAGCAUCUUUAACAUUCUUAUUUGCAAGUCCUAGAUAAUGAUCGGUCUGUGCCUGAUGCCGUUCAUAAAUAACAGGAACACUGAAGAGUGAAAUGAGAGCCAAAAUCAACAGAGGAUUGAGCAUCA
B11: chr5:180275300:180275301:-_ENSG00000196670_ENST00000512132|hu_mus|motif|central (ssRNA)
RNA: GGGAGUUCUACAGUCCGACGAUCAGUUGUGAUCUUCCUACCACAAACCAUUACUGUUAAGUCUAUAAUUCAUGACCCACGGAUAAACUGAUAUUCCCUGAAACCAUCCUCUCCCUGAAUUUGCCUGUUGGAGGCCCUUCUUGGCAACAGAGGAUUGAGCAUCA
B12: chr17:73267850:73267851:+_ENSMUSG00000024063_ENSMUST00000024857|mus_mus|FALSE|FALSE (ssRNA)
RNA: GGGAGUUCUACAGUCCGACGAUCGAAAUAUACAGACAUGAAGUCCUAGGGGAGGCUGACCCACGCCCUUGUGAUUAAGAAAAACAAAACAAAACAAAACAAACAAACAAACAAAAAAAAACCAGUCACUGAGUCCUGAAUGAGCAACAGAGGAUUGAGCAUCA
B13: chr1:53517203:53517204:+_ENSG00000116171_ENST00000408941|hu_mus|FALSE|FALSE (ssRNA)
RNA: GGGAGUUCUACAGUCCGACGAUCUCAGGAAGAGCUGUUUUAAUUUUCUUUUUAAAUCUUCCAAAAGCAUAUUUUUAUCCCAAACCUAAAUUAUAACAAAUAGCAUUAGAAUUAGAAAAACUUGGAAGAAAGAUAAAUGCAGACCAACAGAGGAUUGAGCAUCA
B14: chr1:135034296:135034297:+_ENSMUSG00000046062_ENSMUST00000052529|mus_hu|FALSE|FALSE (ssRNA)
RNA: GGGAGUUCUACAGUCCGACGAUCUAGCCUAACAUAGACAGGCCAAAUCAUUGAAAUAAAAAAAAUAUAGAAAAACAUAAAAGCCCAUUAACUUCUGAAUUUUGGGAAAGAAACAAGAAAGAGCCCAAAGUUUUCAGAUAGGCACAACAGAGGAUUGAGCAUCA

The assay has as its target T1, UNK ZnF1-3. Briefly: nsRBNS (natural sequence RNA bind-n-seq); RBNS binding buffer (assumed for nsRBNS): 25 mM Tris pH 7.5, 150 mM KCl, 3 mM MgCl2, 0.01% Triton X-100, 500 ug/ml BSA, 20 U/ml SUPERase-In, 4 C; UNK is unkempt and MSI1 is Musashi-1; names of the RNAs are library labels; protein concentration not given here; high values mean tight binding.
Regarding B1, the binding signal came to 0.733 enrichment R.

Consider B2, for which the binding signal came to 1.03 enrichment R.

In turn, B3 gave a binding signal of 1.29 enrichment R.

The molecule B4 displayed a binding signal of 1.07 enrichment R.

Take B5: the binding signal stood at 1.08 enrichment R.

In turn, B6 gave a binding signal of 4.87 enrichment R.

In the case of B7, the binding signal was 4.18 enrichment R.

Take B8: the binding signal worked out at 0.982 enrichment R.

On to B9, for which the binding signal was found to be 2 enrichment R.

Consider B10, for which the binding signal came out at 1.53 enrichment R.

Molecule B11 returned a binding signal of 0.806 enrichment R.

For B12, the binding signal came to 4.8 enrichment R.

As for B13, the binding signal was 1.47 enrichment R.

Take B14: the binding signal stood at 11.8 enrichment R.
